About 79,000 compounds went through this panel and 15% of them were active in at least one assay; those are over-represented in the sample as a whole. A number with no mark means an inactive call. Calls of active or inactive are those of the source. Cut-off read from the data, not from the text of the source: active = growth inhibition above about 70%; inactive = the rest.
Test: NCI Yeast Anticancer Drug Screen. Data for the mlh1 rad18 strain (AID 175)
Conditions: S. cerevisiae mlh1 rad18 strain growth inhibition; at 50.0 µM; stronger effect = higher value
In short: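 Cells of a genetically altered yeast strain, deficient in DNA damage repair, were treated with compound. Their growth was then compared with that of vehicle-treated cultures to give inhibition.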

Compound | growth inhibition
CCN(CC)CCOC(=O)C1CCCCC1C(=O)C1CCCCC1 (stereo not given) | 11.7%
O=c1c2cc(Br)ccc2ncn1COCc1ccccc1 | 43.3%
C=C1C(=O)OC2C1CCC(=C)C1CC(O)C(=C)C12 (stereo not given) | 31.4%
CCC(CC)=NNc1ccc([N+](=O)[O-])cc1 | 97.2% (active)
CCN(CC)CCNc1ccc(C)c2oc3ccc(O)cc3c(=O)c12 | 95.8% (active)
CCOC(=O)C[P+](c1ccc(C)cc1)(c1ccc(C)cc1)c1ccc(C)cc1 | 93.5% (active)
Cc1ccc(C)c(C(=O)/C=C/C(=O)O)c1 | 65.1%
CCCC/C=C(/CCCCOCOCCOC)[Si](C)(C)C | 30.8%
C=C1C2Oc3ccccc3C1N(c1ccccc1)O2 (stereo not given) | 70.5% (active)
NC(=O)N/N=C1/CC2CCCCC2c2ccccc21 (stereo not given) | 23.5%
CC(CCN)(CCN)[N+](=O)[O-] | 15.4%
COC(=O)/C=C(\NC1CC(OC2C[C@](O)(C(C)=O)Cc3c(O)c4c(c(O)c32)C(=O)c2c(OC)cccc2C4=O)OC(C)C1O)C(=O)OC (stereo not given in full) | 98.3% (active)
CCOc1ccc(N=Nc2ccccc2)cc1 | -11.9%
O=C(CNS(=O)(=O)Cc1ccccc1)NCC(=O)NNc1ccccc1 | 81.7% (active)
CC1(C)c2ccccc2Cc2cc3ccccc3nc21 | 83.2% (active)
CC(=O)Nc1ccc(C(C)(C)c2ccc(C)cc2)cc1 | -2.15%
CC[C@]1(O)C[C@H]2[C@@H]3CCc4cc(OC)ccc4[C@H]3CC[C@]2(C)[C@H]1O | 46.4%
CCCCSc1nc2c([nH]1)c(=S)n(C)c(=S)n2C | 81.2% (active)
CN(Cc1cc(C(C)(C)C)cc(Br)c1O)Cc1cc(C(C)(C)C)cc(Br)c1O | 61.1%
Oc1cc2c(cc1C(c1ccc(F)cc1)N1CCCCC1)OCO2 (stereo not given) | 59.3%

Compound | growth inhibition
CCCCCCCN(CCCCCCC)CC(O)Cc1cc2c(c3ccccc13)CCCC2 (stereo not given) | 98% (active)
Cc1c2ccncc2c(C)c2c1sc1ccccc12 | 83.3% (active)
c1ccc2c(c1)OCC(CNCCNCC1COc3ccccc3O1)O2 (stereo not given) | 67.2%
CC(C)(C)c1ccc(Sc2ncnc3ccccc23)cc1 | 91.6% (active)
C(#Cc1ccccc1)Sc1ccccc1 | 56.4%
CCOC(=O)NC(NNc1ccc([N+](=O)[O-])cc1[N+](=O)[O-])(C(F)(F)F)C(F)(F)F | 98.5% (active)
O=C1/C(=C/c2cccc(O)c2)COc2ccccc21 | 96.8% (active)
CNC1=C2NC(=O)/C(C)=C\C=C\C(C)C(O)C(C)C(O)C(C)C(OC(C)=O)C(C)C(OC)/C=C/OC3(C)Oc4c(C)c(O)c(c(c4C3=O)C1=O)C2=O (stereo not given) | 56.5%
COc1ccc(Cc2c(-c3ccc(C)cc3)n[nH]c(=O)c2C2C(=O)N(c3ccccc3)N=C2c2ccccc2)cc1 (stereo not given) | 96% (active)
Cc1ccc(Cc2n[nH]c(=O)n2N2C(=O)c3ccccc3C2=O)cc1 | -38.2%
COc1cc2c(c(C3C(=O)N(C)c4ccc(Br)cc43)c1OC)OCO2 (stereo not given) | 8.55%
CCCCCCCCC1N(C)CCCN1C | 99.5% (active)
C1=Cc2ccccc2/C1=C/c1ccccc1 | 91.2% (active)
COC(=O)c1ccc2ccccc2c1C(=O)c1ccc(F)cc1 | 95% (active)
CCNC(=S)N/N=C(/C)c1cccc(/C(C)=N\NC(=S)NCC)n1 | 37.7%
c1ccc2c(c1)ccc1ncccc12 | 64.8%
Cc1nc(N)nn1C | -0.4%
COC(=O)C1=C(C)NC(C)=C(C(=O)OC)C1c1ccc(NCc2ccccc2)c([N+](=O)[O-])c1 | 40.1%
CCc1ccccc1NC(=O)C(C#N)C1=C(Cl)C(=O)c2ccccc2C1=O (stereo not given) | 98.1% (active)
O=C(O)c1ccc2ccccc2c1C(=O)c1cccc2ccccc12 | 92.2% (active)

— PubChem BioAssay (NCI)
